The values that follow come from PubChem BioAssay (NCI).

This is part of a sample that, as a whole, favours compounds with a hit. Of some 83,000 tested, about 20% had one in any assay.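 A percent growth of 40 corresponds to 60% growth inhibition; 0 means no net growth; -100 means all cells died. Active threshold: below 10.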 A number with no mark means an inactive call. Active and inactive are the calls of the source.

Assay in all cases: NCI-60 one-dose screen, 48 h (100 = growth as untreated, 0 = no growth, -100 = all killed)
Common to all, as to settings: 10 µM unless noted

The test system of experiment [1] is DU-145 prostate.
Experiment [2] deals with K-562 leukemia.
The test system of experiment [3] is MALME-3M melanoma.
In experiment [4] the test system is MDA-MB-231 breast.
For experiment [5], the system named is RXF 393 renal.
For experiment [6], the system named is SF-268 CNS.
Experiment [7] relates to SF-295 CNS.
For experiment [8], the system named is SF-539 CNS.
For experiment [9], the system named is UACC-257 melanoma.
Experiment [10] has as its system M14 melanoma.
Experiment [11] has as its system HCT-15 colon.
The test system of experiment [12] is HT29 colon.
The subject of experiment [13] is SNB-75 CNS.
In experiment [14] the test system is PC-3 prostate.
Experiment [15] deals with SK-MEL-5 melanoma.
In experiment [16] the test system is UACC-62 melanoma.
For experiment [17], the system named is LOX IMVI melanoma.
For experiment [18], the system named is SK-MEL-28 melanoma.
Experiment [19] has as its system U251 CNS.
In experiment [20] the test system is SNB-19 CNS.

Turning to `Cc1cccc2c1C[C@@]1(C2=O)C(c2ccc(C(C)(C)C)cc2)=NOS1=O` (some centres not stated), the growth in [1] is 103%; in experiment [2] it was 77.8%; in experiment [3] it was 93.3%; in experiment [4], 86.1%; in experiment [5] it was 100%; in experiment [6], 94.7%. In addition, the growth was 99.2% in experiment [7]; 108% in experiment [8]; 95.8% in experiment [9]; 88.8% in experiment [10]; 72.1% in experiment [11]; 98.1% in experiment [12]. Besides, the growth in [13] was 101%; in experiment [14], 68.8%; in experiment [15] it was 90.3%; in [16], 73.8%; in [17] it was 76.6%; in experiment [18], 110%.
Turning to `CCN1C(=O)N(CC)C2C1NN=c1s/c(=C3\C(=O)N(CCC(C)C)c4ccccc43)c(=O)n12` (configuration not stated), the growth was 7.36% (active) in [1]; 11.6% in [2]; 51.3% in [3]; 5.92% (active) in experiment [4]; 33.2% in [5]; 50.8% in experiment [6]. Moreover, the growth in experiment [7] was 8.08% (active); in experiment [8] it was -15.2% (active); in experiment [9], 65%; in experiment [10], 13.5%; in experiment [11], 14.6%; in experiment [12], 4.19% (active). Besides, the growth in [13] was 21.6%; in [19], 8.16% (active); in experiment [15], 8.16% (active); in experiment [16], 18.5%; in experiment [17], 19.2%; in experiment [18], 59.9%.
Turning to `CCOC(=O)/C=C1\S/C(=N\Nc2cc(=O)[nH]c3ccccc23)N(c2ccccc2)C1=O`, the growth was 109% in experiment [1]; 98.2% in experiment [2]; 101% in [3]; 97.8% in experiment [4]; 103% in experiment [5]; 104% in experiment [6]. Besides, the growth in [7] was 103%; in experiment [8], 96.9%; in experiment [9], 107%; in experiment [10] it was 101%; in experiment [11], 98.7%; in experiment [12], 113%. The growth in [20] is 100%; in experiment [19], 94.2%; in [14], 95.4%; in [15], 104%; in experiment [16], 97%; in experiment [17] it was 97.2%. The growth in experiment [18] was 110%.
Consider `OCCNCCNC(Cc1ccc(Cl)cc1)c1ccccc1` (configuration not stated), for which the growth in [1] is 99.7%; in experiment [2], 88.5%; in experiment [3] it was 107%; in [4], 75.7%; in experiment [5] it was 84.5%; in experiment [6] it was 88.8%. Moreover, the growth in experiment [7] is 92.2%; in experiment [8] it was 72.9%; in experiment [9] it was 104%; in experiment [10], 90.5%; in [11], 93.3%; in [12] it was 59.9%. The growth was 94.2% in [19]; 55.3% in [14]; 95.2% in experiment [15]; 59.7% in experiment [16]; 83.8% in experiment [17]; 81.5% in experiment [18].
For the compound `CCN1CCN(CCNc2nccc(-c3c(-c4ccc(F)c(OC)c4)nc4sccn34)n2)S1(=O)=O`, the growth is 84.1% in experiment [1]; 54.4% in experiment [2]; -7.64% (active) in experiment [3]; 50.8% in [4]; 45% in experiment [5]; 79% in experiment [6]. In addition, the growth in experiment [7] is 90.5%; in experiment [8], 99.1%; in [9] it was 30.7%; in [10], 20.7%; in [11], 94.6%; in experiment [12], 73.1%. Further, the growth is 93% in [20]; 76.8% in [19]; 74.1% in experiment [14]; 41.4% in experiment [15]; 15.5% in [16]; 40.3% in [17]. In experiment [18], the growth is 27.2%.
For the compound `S=c1[nH]c(=S)c2c(-c3ccccc3)c(-c3ccccc3)oc2[nH]1`, the growth in [1] was 109%; in [2], 80.2%; in [3], 107%; in [4] it was 99%; in experiment [5], 91.2%; in experiment [6], 104%. For the same compound, the growth in experiment [7] was 97.5%; in experiment [8], 98.3%; in [9], 80.1%; in experiment [10], 105%; in experiment [11], 99.1%; in experiment [12], 102%. For the same compound, the growth in experiment [20] was 96.2%; in experiment [19], 95.9%; in experiment [14], 103%; in experiment [15] it was 108%; in experiment [16] it was 93.9%; in experiment [17] it was 96.5%. Further, the growth in experiment [18] was 105%.
`CCc1ccc(CCC(=O)Nc2ncc(Cc3ccccc3)s2)o1`: the growth in experiment [1] was 26.7%; in [2] it was 11.8%; in [3] it was 65.2%; in [4] it was 52.5%; in [5], 2.15% (active); in experiment [6], 61.1%. Also, the growth was 15.1% in experiment [7]; -10.1% (active) in [8]; 58.9% in experiment [9]; 10.5% in experiment [10]; 20.2% in [11]; 9.07% (active) in experiment [12]. For the same compound, the growth in experiment [20] was 52.9%; in experiment [14], 26.7%; in [15], 42.8%; in experiment [16] it was 23%; in [17] it was 42.4%; in experiment [18] it was 56.4%.
As to `C[C@@H]1O[C@@H](O[C@@H]2C[C@H](c3ccc4c(c3O)C(=O)C3=C(C4=O)[C@@]4(O)C(=O)C[C@](C)(O)C[C@@]4(O)C=C3)O[C@H](C)[C@H]2O)CC[C@@H]1O[C@H]1C[C@@H](O)[C@H](O)[C@@H](C)O1`, the growth in experiment [1] is 110%; in experiment [2], 94.4%; in [3], 65.4%; in experiment [4], 105%; in [5], 113%; in [6], 87%. In addition, the growth in experiment [7] is 102%; in experiment [8], 100%; in [9], 98.4%; in [10] it was 110%; in experiment [11], 94.8%; in [12], 108%. Further, the growth was 100% in experiment [20]; 96% in [14]; 101% in experiment [15]; 97.8% in [16]; 94.6% in [17]; 116% in experiment [18].
